# Assay results from publication PMC7862700, “An all-to-all approach to the identification of sequence-specific readers for epigenetic DNA modifications on cytosine”.
# Key:
# Assay in all cases: DAPPL (digital affinity profiling via proximity ligation, sequencing); 10 mM Tris-HCl pH 7.5, 50 mM NaCl, 1 mM DTT, 4% glycerol, room temperature, 30 min; GST-TFs on glutathione beads, 16-mer random dsDNA library, 0.1% formaldehyde crosslink after washing; high values mean tight binding
# FLI1 = target: T1, FLI1 (Homo sapiens, UniProt Q01543 1-452); conditions: protein: recombinant; tags: N-terminal GST; dsDNA, one strand shown
# T1 sequence: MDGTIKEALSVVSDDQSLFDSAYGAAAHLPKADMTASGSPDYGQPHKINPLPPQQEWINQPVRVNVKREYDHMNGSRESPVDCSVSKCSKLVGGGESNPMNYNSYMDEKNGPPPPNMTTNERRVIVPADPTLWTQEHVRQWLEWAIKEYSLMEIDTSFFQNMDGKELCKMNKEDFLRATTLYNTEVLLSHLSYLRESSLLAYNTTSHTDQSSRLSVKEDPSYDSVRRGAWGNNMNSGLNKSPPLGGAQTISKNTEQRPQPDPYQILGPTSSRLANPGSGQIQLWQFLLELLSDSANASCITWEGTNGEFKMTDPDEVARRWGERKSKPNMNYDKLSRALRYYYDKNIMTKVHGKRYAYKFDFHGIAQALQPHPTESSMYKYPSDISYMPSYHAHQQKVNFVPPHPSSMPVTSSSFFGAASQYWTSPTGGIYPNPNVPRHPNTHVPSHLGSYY
# Method in brief: (§1)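 Binding signal is defined as a hexamer's read frequency for one factor over its frequency for the tag-only sample. To obtain reads, GST-fused human transcription factors were expressed in yeast, captured on glutathione beads, barcoded with DNA and pooled with that sample. Pools met 200 nmole of a 16-mer random double-stranded DNA library in Tris/NaCl/DTT/glycerol buffer for 30 min at room temperature before washing, 0.1% formaldehyde crosslinking, proximity ligation (BsaI/T4 ligase, 1 h, 37 °C), PCR and Illumina NextSeq500 sequencing.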
# ELK1 = target: T2, ELK1 (Homo sapiens, UniProt P19419 1-428); conditions: protein: recombinant; tags: N-terminal GST; dsDNA, one strand shown
# T2 sequence: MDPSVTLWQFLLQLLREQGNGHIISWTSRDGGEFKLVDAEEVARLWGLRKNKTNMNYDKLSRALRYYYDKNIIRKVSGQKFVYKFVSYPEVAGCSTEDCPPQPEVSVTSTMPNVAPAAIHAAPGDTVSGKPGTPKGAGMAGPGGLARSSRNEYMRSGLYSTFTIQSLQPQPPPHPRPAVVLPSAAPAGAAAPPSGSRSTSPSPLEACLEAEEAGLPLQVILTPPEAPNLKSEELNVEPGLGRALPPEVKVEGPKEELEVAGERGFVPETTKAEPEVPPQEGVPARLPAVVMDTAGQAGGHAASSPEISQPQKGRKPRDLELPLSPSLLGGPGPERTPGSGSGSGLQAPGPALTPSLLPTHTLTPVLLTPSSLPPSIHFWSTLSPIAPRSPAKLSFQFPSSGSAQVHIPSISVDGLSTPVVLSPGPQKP
# Method in brief: as §1
# GABPA = target: T3, GABPA (Homo sapiens, UniProt Q06546 1-454); conditions: protein: recombinant; tags: N-terminal GST; dsDNA, one strand shown
# T3 sequence: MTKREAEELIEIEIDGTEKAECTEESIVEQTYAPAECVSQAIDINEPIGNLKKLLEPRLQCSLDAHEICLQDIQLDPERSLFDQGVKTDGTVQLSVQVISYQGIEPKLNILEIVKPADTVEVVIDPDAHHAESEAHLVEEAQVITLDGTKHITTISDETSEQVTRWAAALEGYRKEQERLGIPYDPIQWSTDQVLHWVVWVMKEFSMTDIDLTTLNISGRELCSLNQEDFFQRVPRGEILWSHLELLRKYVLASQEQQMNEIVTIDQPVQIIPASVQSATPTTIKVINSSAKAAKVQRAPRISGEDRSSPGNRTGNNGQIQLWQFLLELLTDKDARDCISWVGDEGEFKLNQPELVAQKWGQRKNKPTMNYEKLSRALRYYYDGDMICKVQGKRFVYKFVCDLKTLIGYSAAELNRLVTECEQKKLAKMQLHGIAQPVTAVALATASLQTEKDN
# Method in brief: as §1
# ERG = target: T4, ERG (Homo sapiens, UniProt P11308 1-479); conditions: protein: recombinant; tags: N-terminal GST; dsDNA, one strand shown
# T4 sequence: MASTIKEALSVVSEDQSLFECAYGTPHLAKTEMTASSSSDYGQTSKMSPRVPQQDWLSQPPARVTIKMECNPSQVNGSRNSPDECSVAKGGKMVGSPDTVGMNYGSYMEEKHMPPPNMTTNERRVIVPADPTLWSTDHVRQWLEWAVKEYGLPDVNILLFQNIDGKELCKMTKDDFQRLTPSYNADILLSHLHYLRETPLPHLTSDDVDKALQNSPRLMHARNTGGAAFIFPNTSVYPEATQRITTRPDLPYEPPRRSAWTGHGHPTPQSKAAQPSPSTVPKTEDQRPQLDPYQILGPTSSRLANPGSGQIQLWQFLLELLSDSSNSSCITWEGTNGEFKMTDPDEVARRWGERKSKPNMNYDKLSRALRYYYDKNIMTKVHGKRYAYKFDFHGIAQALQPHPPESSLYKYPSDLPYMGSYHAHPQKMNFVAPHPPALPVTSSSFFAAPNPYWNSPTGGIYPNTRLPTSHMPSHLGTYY
# Method in brief: as §1
# ELF1 = ELF1 (Homo sapiens, UniProt P32519 1-619); conditions: protein: recombinant; tags: N-terminal GST; dsDNA, one strand shown
# Method in brief: as §1
# EHF = target: T5, EHF (Homo sapiens, UniProt Q9NZC4 1-300); conditions: protein: recombinant; tags: N-terminal GST; dsDNA, one strand shown
# T5 sequence: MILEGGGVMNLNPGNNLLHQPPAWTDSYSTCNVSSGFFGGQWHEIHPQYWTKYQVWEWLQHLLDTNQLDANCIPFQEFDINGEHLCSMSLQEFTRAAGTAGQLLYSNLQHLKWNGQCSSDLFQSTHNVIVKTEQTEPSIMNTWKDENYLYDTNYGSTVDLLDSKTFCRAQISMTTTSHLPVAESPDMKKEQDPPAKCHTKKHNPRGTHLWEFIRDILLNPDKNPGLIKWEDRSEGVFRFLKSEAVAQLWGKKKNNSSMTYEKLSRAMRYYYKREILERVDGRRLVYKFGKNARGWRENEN
# Method in brief: as §1
# SPI1 = SPI1 (Homo sapiens, UniProt P17947 1-270); conditions: protein: recombinant; tags: N-terminal GST; dsDNA, one strand shown
# Method in brief: as §1
# SPIB = SPIB (Homo sapiens, UniProt Q01892 1-262); conditions: protein: recombinant; tags: N-terminal GST; dsDNA, one strand shown
# Method in brief: as §1
# ELK3 = target: T6, ELK3 (Homo sapiens, UniProt P41970 1-407); conditions: protein: recombinant; tags: N-terminal GST; dsDNA, one strand shown
# T6 sequence: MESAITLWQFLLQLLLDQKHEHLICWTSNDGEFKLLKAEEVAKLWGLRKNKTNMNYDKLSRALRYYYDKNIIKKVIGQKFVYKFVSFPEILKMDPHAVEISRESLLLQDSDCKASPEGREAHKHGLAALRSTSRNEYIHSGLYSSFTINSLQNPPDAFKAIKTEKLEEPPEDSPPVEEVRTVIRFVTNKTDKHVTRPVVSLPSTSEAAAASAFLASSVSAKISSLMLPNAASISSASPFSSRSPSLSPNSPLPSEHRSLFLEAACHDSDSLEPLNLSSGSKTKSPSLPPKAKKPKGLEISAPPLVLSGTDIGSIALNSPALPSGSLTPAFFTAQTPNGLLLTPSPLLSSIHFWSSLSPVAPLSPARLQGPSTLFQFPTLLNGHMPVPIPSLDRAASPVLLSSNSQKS
# Method in brief: as §1
# FEV = target: T7, FEV (Homo sapiens, UniProt Q99581 1-238); conditions: protein: recombinant; tags: N-terminal GST; dsDNA, one strand shown
# T7 sequence: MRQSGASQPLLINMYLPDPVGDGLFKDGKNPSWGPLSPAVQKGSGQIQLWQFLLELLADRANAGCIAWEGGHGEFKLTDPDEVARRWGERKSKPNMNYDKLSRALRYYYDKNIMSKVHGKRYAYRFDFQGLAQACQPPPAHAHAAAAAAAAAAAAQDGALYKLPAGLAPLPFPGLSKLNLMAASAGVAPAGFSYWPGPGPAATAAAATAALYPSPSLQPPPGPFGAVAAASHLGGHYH
# Method in brief: as §1
# ETV5 = ETV5 (Homo sapiens, UniProt P41161 1-510); conditions: protein: recombinant; tags: N-terminal GST; dsDNA, one strand shown
# Method in brief: as §1
# HSF1 = HSF1 (Homo sapiens, UniProt Q00613 1-529); conditions: protein: recombinant; tags: N-terminal GST; chain copies: 3; dsDNA, one strand shown
# Method in brief: as §1
# SPIC = target: T8, SPIC (Homo sapiens, UniProt Q8N5J4 1-248); conditions: protein: recombinant; tags: N-terminal GST; dsDNA, one strand shown
# T8 sequence: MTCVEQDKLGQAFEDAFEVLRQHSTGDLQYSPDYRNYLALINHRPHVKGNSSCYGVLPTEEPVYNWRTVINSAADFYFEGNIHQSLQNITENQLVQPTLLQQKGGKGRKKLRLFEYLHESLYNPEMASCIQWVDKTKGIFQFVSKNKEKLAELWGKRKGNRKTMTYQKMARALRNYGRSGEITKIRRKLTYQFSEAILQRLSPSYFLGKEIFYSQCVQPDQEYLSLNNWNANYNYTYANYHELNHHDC
# Method in brief: as §1
# ELF4 = ELF4 (Homo sapiens, UniProt Q99607 1-663); conditions: protein: recombinant; tags: N-terminal GST; dsDNA, one strand shown
# Method in brief: as §1
# ELK4 = target: T9, ELK4 (Homo sapiens, UniProt P28324-2 1-405); conditions: protein: recombinant; tags: N-terminal GST; dsDNA, one strand shown
# T9 sequence: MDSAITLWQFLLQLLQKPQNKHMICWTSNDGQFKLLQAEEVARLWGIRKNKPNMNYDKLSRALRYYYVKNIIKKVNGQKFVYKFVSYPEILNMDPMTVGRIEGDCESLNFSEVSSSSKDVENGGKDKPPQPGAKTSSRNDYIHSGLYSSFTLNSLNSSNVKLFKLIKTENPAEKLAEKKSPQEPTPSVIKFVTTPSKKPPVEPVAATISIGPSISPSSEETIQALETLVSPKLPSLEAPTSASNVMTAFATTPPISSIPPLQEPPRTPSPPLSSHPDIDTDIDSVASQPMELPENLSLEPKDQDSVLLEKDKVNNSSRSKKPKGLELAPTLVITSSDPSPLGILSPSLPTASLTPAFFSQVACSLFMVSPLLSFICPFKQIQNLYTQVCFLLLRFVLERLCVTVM
# Method in brief: as §1
# ETV2 = target: T10, ETV2 (Homo sapiens, UniProt O00321 1-342); conditions: protein: recombinant; tags: N-terminal GST; dsDNA, one strand shown
# T10 sequence: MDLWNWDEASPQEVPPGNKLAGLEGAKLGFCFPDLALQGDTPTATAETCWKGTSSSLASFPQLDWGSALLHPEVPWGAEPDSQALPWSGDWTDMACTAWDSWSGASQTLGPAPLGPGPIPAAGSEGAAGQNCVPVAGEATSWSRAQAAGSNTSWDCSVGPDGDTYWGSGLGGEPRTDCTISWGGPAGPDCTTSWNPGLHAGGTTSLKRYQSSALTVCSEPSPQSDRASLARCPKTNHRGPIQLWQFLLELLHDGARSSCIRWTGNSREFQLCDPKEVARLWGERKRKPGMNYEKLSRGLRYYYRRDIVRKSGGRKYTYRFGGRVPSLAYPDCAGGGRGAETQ
# Method in brief: as §1
# ELF3 = target: T11, ELF3 (Homo sapiens, UniProt P78545 1-371); conditions: protein: recombinant; tags: N-terminal GST; dsDNA, one strand shown
# T11 sequence: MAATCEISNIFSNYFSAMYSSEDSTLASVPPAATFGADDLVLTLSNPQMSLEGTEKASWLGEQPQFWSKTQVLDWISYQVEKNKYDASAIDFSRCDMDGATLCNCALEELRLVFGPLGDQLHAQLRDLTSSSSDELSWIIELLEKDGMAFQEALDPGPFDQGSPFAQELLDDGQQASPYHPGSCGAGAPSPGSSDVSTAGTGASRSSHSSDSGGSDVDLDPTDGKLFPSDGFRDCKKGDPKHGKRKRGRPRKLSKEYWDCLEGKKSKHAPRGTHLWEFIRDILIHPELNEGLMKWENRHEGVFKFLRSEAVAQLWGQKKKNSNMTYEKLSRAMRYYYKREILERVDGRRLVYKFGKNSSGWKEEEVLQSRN
# Method in brief: as §1
# CRX = CRX (Homo sapiens, UniProt O43186 1-299); conditions: protein: recombinant; tags: N-terminal GST; dsDNA, one strand shown
# Method in brief: as §1
# ETV1 = ETV1 (Homo sapiens, UniProt P50549 1-477); conditions: protein: recombinant; tags: N-terminal GST; dsDNA, one strand shown
# Method in brief: as §1
# Sequence of ELF1 (P32519 whole entry): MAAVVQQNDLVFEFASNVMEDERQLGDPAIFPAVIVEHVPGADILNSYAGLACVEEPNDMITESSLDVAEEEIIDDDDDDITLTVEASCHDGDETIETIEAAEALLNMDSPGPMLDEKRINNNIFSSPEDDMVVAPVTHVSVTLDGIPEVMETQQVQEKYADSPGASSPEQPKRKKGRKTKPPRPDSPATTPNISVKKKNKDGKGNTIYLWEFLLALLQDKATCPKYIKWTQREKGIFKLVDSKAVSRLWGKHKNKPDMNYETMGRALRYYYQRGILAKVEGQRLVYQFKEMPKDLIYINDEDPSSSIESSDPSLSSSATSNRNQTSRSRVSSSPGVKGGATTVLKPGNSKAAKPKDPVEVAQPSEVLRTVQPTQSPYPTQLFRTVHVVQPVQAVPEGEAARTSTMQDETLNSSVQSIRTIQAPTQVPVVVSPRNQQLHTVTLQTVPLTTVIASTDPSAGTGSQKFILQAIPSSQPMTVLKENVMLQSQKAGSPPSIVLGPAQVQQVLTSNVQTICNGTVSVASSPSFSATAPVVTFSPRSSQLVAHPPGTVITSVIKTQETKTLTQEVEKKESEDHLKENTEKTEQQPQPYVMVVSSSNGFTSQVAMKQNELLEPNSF
# Sequence of CRX (O43186 whole entry): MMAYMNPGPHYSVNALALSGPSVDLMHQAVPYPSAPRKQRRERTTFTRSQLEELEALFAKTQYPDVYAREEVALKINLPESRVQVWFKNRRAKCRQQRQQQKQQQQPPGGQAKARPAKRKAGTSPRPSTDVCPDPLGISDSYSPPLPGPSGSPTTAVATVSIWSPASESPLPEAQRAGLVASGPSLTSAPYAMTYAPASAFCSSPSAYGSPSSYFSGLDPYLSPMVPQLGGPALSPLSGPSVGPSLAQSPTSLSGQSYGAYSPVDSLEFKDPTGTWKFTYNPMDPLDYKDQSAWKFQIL
# Sequence of ELF4 (Q99607 whole entry): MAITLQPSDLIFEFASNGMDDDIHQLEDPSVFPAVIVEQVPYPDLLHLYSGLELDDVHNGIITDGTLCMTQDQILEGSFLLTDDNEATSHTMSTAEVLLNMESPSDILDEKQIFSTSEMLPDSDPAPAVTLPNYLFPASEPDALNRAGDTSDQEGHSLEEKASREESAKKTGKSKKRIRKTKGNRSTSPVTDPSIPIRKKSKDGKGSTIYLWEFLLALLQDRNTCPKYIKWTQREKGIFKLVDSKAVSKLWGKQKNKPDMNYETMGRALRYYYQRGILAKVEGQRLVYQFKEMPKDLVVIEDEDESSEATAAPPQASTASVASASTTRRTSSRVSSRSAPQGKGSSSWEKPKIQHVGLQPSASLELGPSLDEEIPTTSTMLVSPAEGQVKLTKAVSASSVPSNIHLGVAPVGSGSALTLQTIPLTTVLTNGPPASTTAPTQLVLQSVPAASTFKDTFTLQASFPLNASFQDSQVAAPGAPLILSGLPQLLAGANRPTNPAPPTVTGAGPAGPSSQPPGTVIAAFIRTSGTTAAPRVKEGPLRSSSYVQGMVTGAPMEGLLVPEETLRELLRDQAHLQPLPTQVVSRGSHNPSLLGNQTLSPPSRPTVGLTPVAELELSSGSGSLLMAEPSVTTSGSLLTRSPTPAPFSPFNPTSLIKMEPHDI
# Sequence of HSF1 (Q00613 whole entry): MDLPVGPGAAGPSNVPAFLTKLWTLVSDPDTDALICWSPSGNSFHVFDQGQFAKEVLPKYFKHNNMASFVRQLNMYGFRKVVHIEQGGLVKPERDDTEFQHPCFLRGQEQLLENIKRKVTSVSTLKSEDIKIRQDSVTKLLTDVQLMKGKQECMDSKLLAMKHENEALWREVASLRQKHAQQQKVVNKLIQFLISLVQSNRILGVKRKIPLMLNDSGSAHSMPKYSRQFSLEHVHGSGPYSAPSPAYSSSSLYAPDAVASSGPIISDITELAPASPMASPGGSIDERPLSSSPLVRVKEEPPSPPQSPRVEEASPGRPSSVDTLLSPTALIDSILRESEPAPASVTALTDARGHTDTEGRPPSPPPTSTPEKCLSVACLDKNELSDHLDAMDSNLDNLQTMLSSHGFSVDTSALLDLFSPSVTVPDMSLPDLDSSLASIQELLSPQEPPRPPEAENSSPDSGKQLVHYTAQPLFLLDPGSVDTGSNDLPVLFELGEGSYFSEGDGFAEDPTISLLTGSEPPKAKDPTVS
# Sequence of ETV1 (P50549 whole entry): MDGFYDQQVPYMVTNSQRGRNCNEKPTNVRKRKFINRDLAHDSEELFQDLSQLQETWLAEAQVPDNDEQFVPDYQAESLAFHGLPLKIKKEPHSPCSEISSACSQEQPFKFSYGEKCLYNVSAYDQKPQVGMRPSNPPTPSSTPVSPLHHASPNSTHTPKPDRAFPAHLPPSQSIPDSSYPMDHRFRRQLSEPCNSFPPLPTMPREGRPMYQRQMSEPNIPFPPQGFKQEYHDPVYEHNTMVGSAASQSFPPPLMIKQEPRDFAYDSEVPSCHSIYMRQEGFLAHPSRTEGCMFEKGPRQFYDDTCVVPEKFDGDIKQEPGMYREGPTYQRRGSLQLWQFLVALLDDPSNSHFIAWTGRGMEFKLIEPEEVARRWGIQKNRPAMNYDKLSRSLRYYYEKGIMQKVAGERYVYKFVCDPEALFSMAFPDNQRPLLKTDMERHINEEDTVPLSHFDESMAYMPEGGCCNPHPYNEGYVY
# Sequence of SPIB (Q01892 whole entry): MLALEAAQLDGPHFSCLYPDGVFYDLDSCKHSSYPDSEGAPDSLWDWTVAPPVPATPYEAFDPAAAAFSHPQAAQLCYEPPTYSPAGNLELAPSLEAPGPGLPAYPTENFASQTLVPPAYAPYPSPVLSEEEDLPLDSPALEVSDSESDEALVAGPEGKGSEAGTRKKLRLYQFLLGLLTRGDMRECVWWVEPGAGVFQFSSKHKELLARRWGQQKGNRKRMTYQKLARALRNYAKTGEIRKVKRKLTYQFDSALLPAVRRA
# Sequence of ETV5 (P41161 whole entry): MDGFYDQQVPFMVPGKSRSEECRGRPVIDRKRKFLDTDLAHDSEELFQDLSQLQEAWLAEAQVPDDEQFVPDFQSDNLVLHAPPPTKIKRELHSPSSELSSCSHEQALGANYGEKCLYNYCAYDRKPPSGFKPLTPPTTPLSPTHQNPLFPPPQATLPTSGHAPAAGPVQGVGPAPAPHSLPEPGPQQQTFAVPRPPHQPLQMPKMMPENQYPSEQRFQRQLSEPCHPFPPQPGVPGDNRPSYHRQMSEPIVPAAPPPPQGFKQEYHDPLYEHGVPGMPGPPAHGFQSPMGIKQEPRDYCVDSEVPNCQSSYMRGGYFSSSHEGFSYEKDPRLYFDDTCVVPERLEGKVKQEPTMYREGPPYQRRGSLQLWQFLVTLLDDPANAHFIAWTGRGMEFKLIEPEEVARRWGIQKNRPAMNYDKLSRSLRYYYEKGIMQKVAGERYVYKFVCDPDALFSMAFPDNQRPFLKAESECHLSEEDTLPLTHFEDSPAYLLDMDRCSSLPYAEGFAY
sequence,measurement,setting,value
TCCTTG,binding signal,FLI1,"1.25 fold enrichment (6-mer frequency, TF over GST control)"
same,binding signal,ELK1,"1.31 fold enrichment (6-mer frequency, TF over GST control)"
same,binding signal,GABPA,"1.25 fold enrichment (6-mer frequency, TF over GST control)"
same,binding signal,ERG,"1.35 fold enrichment (6-mer frequency, TF over GST control)"
same,binding signal,ELF1,"1.25 fold enrichment (6-mer frequency, TF over GST control)"
same,binding signal,EHF,"1.32 fold enrichment (6-mer frequency, TF over GST control)"
same,binding signal,SPI1,"1.31 fold enrichment (6-mer frequency, TF over GST control)"
same,binding signal,SPIB,"1.41 fold enrichment (6-mer frequency, TF over GST control)"
same,binding signal,ELK3,"1.29 fold enrichment (6-mer frequency, TF over GST control)"
same,binding signal,FEV,"1.21 fold enrichment (6-mer frequency, TF over GST control)"
same,binding signal,ETV5,"1.22 fold enrichment (6-mer frequency, TF over GST control)"
same,binding signal,HSF1,"1.15 fold enrichment (6-mer frequency, TF over GST control)"
same,binding signal,SPIC,"1.23 fold enrichment (6-mer frequency, TF over GST control)"
same,binding signal,ELF4,"1.27 fold enrichment (6-mer frequency, TF over GST control)"
same,binding signal,ELK4,"1.41 fold enrichment (6-mer frequency, TF over GST control)"
same,binding signal,ETV2,"1 fold enrichment (6-mer frequency, TF over GST control)"
same,binding signal,ELF3,"1.31 fold enrichment (6-mer frequency, TF over GST control)"
same,binding signal,CRX,"1.11 fold enrichment (6-mer frequency, TF over GST control)"
same,binding signal,ETV1,"1.35 fold enrichment (6-mer frequency, TF over GST control)"
